Source: ChEMBL document CHEMBL1157539, “Thousands of chemical starting points for antimalarial lead identification” (Nature, 2010)

The molecules below were run on Plasmodium falciparum (assay: GSK_TCMDC: Inhibition of Plasmodium falciparum Dd2 in whole red blood cells, using parasite LDH activity as an index of growth. Test compounds present at 2uM).
Assay type: functional

| SMILES | Inhibition |
| --- | --- |
| CN1CCC(N2CCN(Cc3cccc(-c4ccc(-c5nc6cc(F)ccc6[nH]5)cc4)c3)CC2)CC1.O=C(O)C(F)(F)F | 100% |
| Cc1nnsc1C(=O)Nc1cccc(-c2csc(-c3nc4ccccc4[nH]3)c2)c1 | 50% |
| CCC(C)c1ccc(NC(=O)Nc2ccnc3ccccc23)cc1.Cl (stereo not given) | 42% |
| CN=C(NC)c1cccc(NC(=O)C=Cc2ccc(C=CC(=O)Nc3cccc(C(=NC)NC)c3)cc2)c1.Cl | 99% |
| O=C(Nc1cc(C(F)(F)F)cc(C(F)(F)F)c1)c1cccc([N+](=O)[O-])c1 | 15% |
| COc1ccc(CNCc2ccc(F)cc2)cc1-c1ccc(OC)c(S(=O)(=O)NCCN2CCCC2)c1.O=C(O)C(F)(F)F | 88% |
| COCCn1c(Sc2ncnc3sccc23)nc2ccccc21 | 72% |
| O=C(NCc1ccc(F)cc1)Nc1ccc(-c2cccc(-c3nc4cc(F)ccc4[nH]3)c2)cc1 | 99% |
| Cc1ccc(NC(=O)c2ccc3ncccc3c2)cc1OC1CCN(Cc2ccsc2)CC1.O=C(O)C(F)(F)F | 29% |
| COc1ccc(NC(=O)/C=C/c2ccc(Cl)c(Cl)c2)cc1N1CCN(C)CC1 | 20% |
| Cc1cc(N[C@@H](CC(C)C)C(=O)NCc2cccc(F)c2)nc(Nc2ccccc2)n1.O=C(O)C(F)(F)F | 76% |
| COc1cc(NC(=O)c2ccc(-c3ccccc3)cc2)ccc1OCCCN1CCC(c2ccccc2)CC1.Cl | 30% |
| Br.Cc1cc(C)c(CON2C(=N)N=C(N)NC2(C)C)cc1C | 93% |
| O=C(O)C(F)(F)F.OCCN1CCN(Cc2cccc(-c3cccc(-c4nc5cc(F)ccc5[nH]4)c3)c2)CC1 | 99% |
| Cc1ccccc1C1CCN(C2CCC(NC(=O)/C=C/c3cccc(F)c3F)CC2)CC1 (stereo not given) | 45% |
| CCC1CN2CCc3c([nH]c4ccccc34)C2CC1CC1=NCCc2c1[nH]c1ccc(OC)cc21.Cl (stereo not given) | 68% |
| CCC(=O)OC(CCN(CC)CC)(c1ccccc1)c1ccccc1 | 6% |
| CC[C@H](C)CNC(=O)c1cncc(-c2ccc(CNCCOc3ccccc3)cc2)c1.O=C(O)C(F)(F)F | 0% |
| CC(C)CCN1CCC(Oc2ccc(NC(=O)c3cccs3)cc2Cl)CC1.O=C(O)C(F)(F)F | 96% |
| Cc1ccc(O)cc1Nc1ccnc2cc(-c3ccccn3)ccc12.Cl [GW440139A] | 98% |

| SMILES | Inhibition |
| --- | --- |
| CC(C)CNCc1ccc(-c2cccc(CN(CCN(C)C)C(=O)CCC3CCCC3)c2)cc1.O=C(O)C(F)(F)F | 81% |
| Oc1c(C(Nc2ccccn2)c2ccco2)cc(Cl)c2cccnc12 (stereo not given) | 65% |
| c1csc(-c2ccc3c(c2)CC(NCc2c[nH]c4cnccc24)C3)c1 (stereo not given) | 34% |
| O=c1c(Br)c(C(F)(F)F)[nH]c2ccc(Oc3ccccc3)cc12 | 17% |
| CCCCCCCCN1CCN(CCCCCCNc2c3ccccc3nc3ccccc23)CC1.Cl | 100% |
| COc1cccc(NC(=O)c2nc(N3CCN(c4ccncc4)CC3)ccc2Cl)c1.O=C(O)C(F)(F)F | 65% |
| Cc1cc(NC(=O)Nc2ccc(C#N)cc2)c2ccccc2n1 | 49% |
| Br.N=C(N)Nc1nc(-c2cc(NC(=O)C(F)(F)F)cc([N+](=O)[O-])c2)cs1 | 51% |
| c1ccc(COc2ccc(C3CCCCC3)cc2)nc1 | 1% |
| Cc1cccc(NC(=O)Nc2ccc(I)c(OCCN(C)C)c2)c1C | 17% |
| CC1CCCC(NC(=O)CCOc2ccccc2)C1 (stereo not given) | 32% |
| Cc1[nH]c(CNCCCNc2cc(=O)c3ccccc3[nH]2)c(Br)c1Br | 47% |
| O=C(Cn1c(=O)oc2ccccc21)N1CCC(n2c(=O)n(CCCN3CCOCC3)c3ccccc32)CC1 | 100% |
| CC(C)c1ccc(S(=O)(=O)N(c2ccc3c(c2)OCO3)C2CCN(Cc3ccccc3)C2)cc1 (stereo not given) | 92% |
| COc1cc(Nc2ncc3c(C)nc(-c4cc5ccccc5[nH]4)n3n2)cc(OC)c1OC | 65% |
| O=CO.O=S1(=O)NCc2ccc(Nc3nccc(Nc4ccc5c(cnn5Cc5ccccc5)c4)n3)cc21 | 33% |
| CC(C)(CNC(=O)[C@@H]1CCCN(CCOc2ccc(Cl)cc2)C1)c1nc(-c2ccc(Cl)c(O)c2)c(-c2ccncc2)[nH]1.Cl | 57% |
| N/C(=N\c1cccc(Cc2ccccc2)n1)NCc1ccccc1 | 52% |
| Cc1cc(NCCC(=O)NCCOc2ccccc2)nc(NCCc2ccc(F)cc2)n1.O=C(O)C(F)(F)F | 4% |
| Cl.N#Cc1ccc(-c2ccc3nc(N4CCCN(C5CCC5)CC4)ccc3c2)cc1 | 14% |
